# Data published in PubChem BioAssay (NCI).
# The panel holds about 83,000 compounds, 20% with a hit somewhere; the sample as a whole holds those more often.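 A percent growth of 40 corresponds to 60% growth inhibition; 0 means no net growth; -100 means all cells died. Active threshold: below 10.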 Unmarked numbers belong to inactive results. Active and inactive are the calls of the source.
# Assays:
# Test in all cases: NCI-60 one-dose screen, 48 h (100 = growth as untreated, 0 = no growth, -100 = all killed)
# Conditions in all cases: 10 µM unless noted
# DU-145 prostate = tested on: DU-145 prostate
# K-562 leukemia = tested on: K-562 leukemia
# MALME-3M melanoma = tested on: MALME-3M melanoma
# MDA-MB-231 breast = tested on: MDA-MB-231 breast
# RXF 393 renal = tested on: RXF 393 renal
# SF-268 CNS = tested on: SF-268 CNS
# SF-539 CNS = tested on: SF-539 CNS
# UACC-257 melanoma = tested on: UACC-257 melanoma
# M14 melanoma = tested on: M14 melanoma
Compound,growth (DU-145 prostate),growth (K-562 leukemia),growth (MALME-3M melanoma),growth (MDA-MB-231 breast),growth (RXF 393 renal),growth (SF-268 CNS),growth (SF-539 CNS),growth (UACC-257 melanoma),growth (M14 melanoma)
O=C(NNC(=S)Nc1ccccc1)c1ccc(Nc2ncnc3c2cnn3-c2cccc(Br)c2)cc1,107%,112%,101%,110%,99.6%,95.4%,98.5%,114%,100%
COc1ccc(/C=c2\c(=O)n(-c3ccccc3)c3nn4c(n23)=NNC42CCCCC2)cc1,106%,109%,97.8%,87.3%,110%,92%,102%,111%,102%
COc1ccc(-c2nnc(SCC(=O)Nc3ccc(C(=O)/C=C/c4ccc(Cl)cc4)cc3)n2-c2ccccc2)cc1,101%,96.7%,112%,79.6%,106%,91%,101%,115%,85.9%
COc1ccc(-n2nc(C(=O)NCC(=O)Nc3nc4cc(OC)ccc4s3)c3ccccc3c2=O)cc1,-28.9% (active),73.9%,-13.8% (active),-13.6% (active),-38.1% (active),-13.6% (active),-93% (active),-4.82% (active),44.3%
C/C(=N\NC(=S)N1CCCCC1)c1ccccn1,28.3%,2.29% (active),5.96% (active),24.7%,-17.6% (active),8.38% (active),5.37% (active),-2.18% (active),-33.4% (active)
CCCNC(=S)N/N=C(\C)c1ccccn1,34.3%,17%,24.3%,41.1%,10.4%,38.7%,24.2%,12%,6.11% (active)
c1ccc(C(Nc2ccccn2)(c2ccccc2)c2ccccc2)cc1,85.6%,56%,109%,66.8%,82.9%,99.5%,86.4%,97.4%,87.9%
Oc1[nH]c2ccccc2c1/C=c1/ccc2c(c1)N=C(c1ccc(C(F)(F)F)cc1)N=2,63.1%,14.6%,74.2%,46.6%,-37.2% (active),68.7%,67.4%,67.4%,44.6%
COc1ccccc1/C=N\NC(=S)Nc1ccc(F)cc1,98.6%,32.3%,65%,59.8%,88.2%,91.6%,73.3%,77.2%,48.4%
O=NN(CC(=O)NNc1ccccc1)CC(=O)NNc1ccccc1,68.7%,11.8%,102%,58.7%,84.9%,59.7%,72%,95.4%,33.1%
O=C(Nc1ccc(Cl)c(C(F)(F)F)c1)c1ccc(Nc2ccc(Cl)nn2)cc1,76.7%,44.2%,106%,59.3%,47.8%,80.7%,68.1%,74.6%,57.4%
COc1ccc(-c2n[nH]nc2-c2cc(OC)c3c(c2)OCO3)cc1,-4.79% (active),-11% (active),34%,-25.9% (active),19.1%,16.7%,-39.7% (active),68%,8.15% (active)
N=c1n(Cc2ccccc2)c(N)cc(=O)n1Cc1ccccc1,-19.6% (active),21%,23.3%,83%,-15.5% (active),2.59% (active),12.5%,43.8%,84.6%
CCCCNCCC(O)c1cc2ccc(C(F)(F)F)cc2c2cc(C(F)(F)F)ccc12 (centres undefined),-93.4% (active),-72.1% (active),-59.5% (active),-73.3% (active),-90.8% (active),-88% (active),-81.8% (active),-75.5% (active),-84.6% (active)
CCN(CC)CCCC(C)N/C(c1cccc(OC)c1)=c1\c(=O)[nH]n(-c2c3ccccc3nc3ccccc23)c(=O)\c1=C(/NC(C)CCCN(CC)CC)c1cccc(OC)c1 (centres undefined),-13.5% (active),-22.1% (active),-93.9% (active),-51.9% (active),-78.3% (active),-48.8% (active),-91.5% (active),-95.5% (active),-80% (active)
C#CC[C@@H]1C[C@]2(C)[C@H]3CC[C@@H]4[C@H]5C(C(=C)C)CC[C@]5(C(=O)NCCCN5CCN(CCCN)CC5)CC[C@@]4(C)[C@]3(C)CC[C@H]2C(C)(C)[C@H]1OC(C)=O (some centres undefined),-92% (active),-19.8% (active),67.8%,-83.3% (active),-87.4% (active),85.5%,-91.3% (active),72.1%,-80.5% (active)
COc1ccc(C(=O)C(C#N)c2cc(OC)c(OC)c(OC)c2)cc1 (centres undefined),114%,98.1%,106%,115%,103%,114%,93.8%,97.4%,102%
Cn1nc(C(F)(F)F)cc1-c1c[nH]c(OCc2ccc(Cl)cc2)c(-c2ccc(Cl)c(C(F)(F)F)c2)c1=O,15.7%,8.64% (active),-24.2% (active),-29% (active),-21.9% (active),8.48% (active),-11.4% (active),4.21% (active),1.49% (active)

Compound,growth (DU-145 prostate),growth (K-562 leukemia),growth (MALME-3M melanoma),growth (MDA-MB-231 breast),growth (RXF 393 renal),growth (SF-268 CNS),growth (SF-539 CNS),growth (UACC-257 melanoma),growth (M14 melanoma)
C=CC[C@]1(O)CC[C@H]2[C@@H]3CCc4cc(O)ccc4[C@H]3CC[C@@]21C,102%,56%,93.3%,99.6%,102%,97.1%,105%,102%,94.3%
O=C(Nc1cnc(C(F)(F)F)cn1)c1cc(Cl)ccc1O,24.9%,7.07% (active),-18.5% (active),-21.1% (active),-1.32% (active),18.2%,3.19% (active),-20.6% (active),-3.59% (active)
COc1ccc(-c2nc3ccc(Cc4ccc5nc(-c6ccc(OC)cc6)[nH]c5c4)cc3[nH]2)cc1,64.6%,13.4%,-13.1% (active),17.3%,93.9%,6.83% (active),56.6%,-20% (active),40.1%
O=C(O)C1[S][Sb]([CH](C(=O)O)[CH](C(=O)O)[Sb]2[S]C(C(=O)O)C(C(=O)O)[S]2)[S]C1C(=O)O (centres undefined),97.1%,76%,31.3%,88.2%,103%,104%,76.3%,89.3%,74.5%
C#CC[C@@H]1C[C@]2(C)[C@H]3CC[C@@H]4[C@H]5C(C(=C)C)CC[C@]5(C(=O)NCCCCN)CC[C@@]4(C)[C@]3(C)CC[C@H]2C(C)(C)[C@H]1OC(C)=O (some centres undefined),-77.8% (active),-9.82% (active),46.6%,-81.2% (active),-89.2% (active),91.6%,-82.9% (active),85.9%,-58.5% (active)
COc1ccc2[nH]c(O)c(/C=c3/ccc4c(c3)N=C(c3ccc(C(F)(F)F)cc3)N=4)c2c1,86.6%,29.7%,99.9%,74.8%,-4.65% (active),85.6%,78.2%,94.9%,90.1%
CC1C2CCC(C2)C1COCCOCCO (centres undefined),114%,109%,107%,113%,116%,112%,96.7%,87.8%,112%
C#CC[C@@H]1C[C@]2(C)[C@H]3CC=C4[C@H]5[C@@H](C)[C@H](C)CC[C@]5(C(=O)NCCCN5CCN(CCCN)CC5)CC[C@@]4(C)[C@]3(C)CC[C@H]2C(C)(C)[C@H]1OC(C)=O,0.421% (active),-23.3% (active),-81% (active),-70.4% (active),-82.1% (active),85%,-94% (active),-32.1% (active),-69.2% (active)
Cc1cc(C)cc(CCCCCCCCCCCCCCCCCC(=O)O)c1,108%,115%,108%,120%,107%,103%,106%,106%,98%
CCCCN(CCCC)CCC(O)c1cc2ccc(C(F)(F)F)cc2c2cc(C(F)(F)F)ccc12 (centres undefined),55.3%,5.28% (active),47.8%,33.2%,7.74% (active),63.3%,48.7%,41.6%,18.8%
C#CC[C@@H]1C[C@]2(C)[C@H]3CC=C4[C@H]5[C@@H](C)[C@H](C)CC[C@]5(C(=O)NCCCCN)CC[C@@]4(C)[C@]3(C)CC[C@H]2C(C)(C)[C@H]1OC(C)=O,58.6%,-26.6% (active),98.9%,39.5%,56.4%,69.8%,84.7%,115%,66.6%
CN(CCO)c1ccc(N2Cc3ccccc3OC3=C2C(=O)c2c(O)ccc(O)c2C3=O)cn1,-98.8% (active),-1.58% (active),-86.1% (active),-90.2% (active),-96.6% (active),-59.7% (active),-68.9% (active),-91.6% (active),-89% (active)
COc1cc2c(cc1OC)C(=O)C(Br)CC2 (centres undefined),31.5%,16.5%,3.69% (active),42.6%,40.8%,64.6%,68.2%,56.7%,32%
Cn1c(=O)c2c3c(oc2c2ccccc21)C(=O)c1ccccc1C3=O,91%,68.8%,113%,11.5%,101%,95.3%,97.2%,106%,85.6%
CCCc1cc2c(cc1CN(Cc1cc3c(cc1CCC)OCO3)C(=N)OCC)OCO2,97.6%,63.4%,82.8%,77.8%,106%,79.2%,112%,83.9%,85.9%
CCCCCCCCCCCCCC[N+](C)(C)CCCCCCCCCCCCCC,97.9%,30.5%,50.1%,78.9%,2.29% (active),70.8%,77.2%,82.5%,75.4%
c1ccc(C(CC2=NCCCN2)c2ccccc2)cc1,102%,107%,93.2%,88.6%,113%,100%,88%,97.7%,92.5%
C=C(CN1CC=CCC1)[C@@H]1CC[C@]2(C(=O)OC)CC[C@]3(C)[C@H](CC[C@@H]4[C@@]5(C)CC[C@H](OC(C)=O)C(C)(C)[C@@H]5CC[C@]43C)[C@@H]12,107%,57.9%,92.9%,99.2%,101%,92.5%,93.3%,91.9%,86.1%
